C diff HTS: blocks growth of Clostridium difficile; Clostridium difficile clinical isolate growth, OD600, 24 h; hits give low values; growth activity, negative = inhibition, % at 16 µg/mL (by protocol); hit rate 0.25% among 86,000;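 active = mean growth activity at or below -80% and every replicate also at or below -80%; inconclusive = mean at or below -80% but some replicate above -80%; inactive = mean growth activity above -80%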;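 also: 0% = DMSO wells and -100% = levofloxacin 16 µg/mL wells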
T cruzi growth-1: blocks T. cruzi growth in NIH3T3 culture; AID 624255; T. cruzi beta-gal in NIH3T3, GalScreen luminescence, 90 h; hit rate 5.9% among 77,000; inhibition, % at 8.34 µM;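 active = mean inhibition above about 93%, with at least 55% of replicates each passing it, limit read from the data, passing the limit was not always enough; inconclusive = only one of those two conditions holds; inactive = neither condition holds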
Pf Dd2 growth: P. falciparum Dd2 growth inhibition; SYBR Green, 72 h; hits give low values; activity change, % at 10 µM; hit rate 2.3% among 94,000; in the data active = activity change below about -80%; inconclusive = no clear call, values can overlap the other calls
T cruzi growth-2: inhibitors of T. cruzi proliferation | T. cruzi beta-gal in NIH3T3, GalScreen luminescence, 90 h | inhibition, % at 8.35 µM | shares compounds with T cruzi growth-1 | AID 651739 | hit rate 72% among 5,600;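 active = mean replicate inhibition above about 95% and at least 55% of replicates individually reaching it, limit read from the data; inconclusive = only one of the two criteria is met; inactive = neither criterion is met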
T cruzi growth-3: inhibitors of T. cruzi proliferation; T. cruzi beta-gal in NIH3T3, GalScreen luminescence, 90 h; inhibition, % at 2.09 µM; hit rate 21% among 5,600; shares compounds with T cruzi growth-1; AID 651740;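 active = mean inhibition above about 95%, with at least 55% of replicates also reaching it, limit read from the data; inconclusive = meets just one of the two conditions; inactive = meets neither condition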;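 also: plate controls were neutral control median for no effect and positive control median for full effect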
NIH3T3 tox: NIH/3T3 (mouse) viability loss. cytotoxicity (signal decrease), % at 8.35 µM. NIH/3T3 viability, CellTiter-Glo ATP luminescence, 90 h. hit rate 14% among 5,600. AID 651742. shares compounds with T cruzi growth-1;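 active = mean signal decrease across replicates above about 35% based on untreated-well scatter, with enough replicates individually passing, limit read from the data; inconclusive = no rule stated though some were filed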;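 also: 0% = median of neutral control wells and 100% = median of positive control wells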
3T3 cytotox 2: NIH/3T3 (mouse) viability loss | hit rate 56% among 5,600 | NIH/3T3 viability, CellTiter-Glo ATP luminescence, 90 h | shares compounds with T cruzi growth-1 | AID 651744 | inhibition, % at 24.9 µM;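 active = mean loss of cell viability signal at or above a set limit, and enough replicates individually reaching it; inconclusive = meets only the mean limit or only the replicate share; inactive = meets neither condition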;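 also: 0% = median of neutral control wells and 100% = median of positive control wells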
An asterisk follows results filed as active; ! = not confirmed by another sample. The list is not random: actives were taken first. Their share in the collection is about 6.8%.

How did CCC(=O)N1CC2(CCN(C(=O)Nc3c(C)noc3C)CC2)c2c([nH]c3cc(OC)ccc23)[C@H]1CO do in these assays?
C diff HTS: -2; Pf Dd2 growth: 2

How did C[C@H]1CCCCO[C@@H](CN(C)C(=O)Nc2ccc(F)cc2)[C@@H](C)CN([C@@H](C)CO)C(=O)c2cc(NS(=O)(=O)c3cn(C)cn3)ccc2O1 do in these assays?
C diff HTS: 8; T cruzi growth-1: 17; Pf Dd2 growth: -46

What do the screens show for `Cn1cnc(S(=O)(=O)N2CCCCN3[C@H](CO)[C@H](c4ccc(-c5ccccc5)cc4)[C@@H]3C2)c1`?
C diff HTS: 6; T cruzi growth-1: 55; Pf Dd2 growth: 29

Results for COc1ccc(OC(=O)N(C)C[C@H]2OCc3cn(nn3)CCCC(=O)N([C@@H](C)CO)C[C@@H]2C)cc1 ?
T cruzi growth-1: 0; Pf Dd2 growth: 21

How did C[C@@H]1CN([C@@H](C)CO)C(=O)c2cc(C#Cc3ccccc3)cnc2O[C@@H]1CN(C)CC1CCOCC1 do in these assays?
C diff HTS: 11; T cruzi growth-1: 31; Pf Dd2 growth: -22

How did O=C(NC1CCCC1)[C@@H]1[C@@H](CO)[C@@H]2Cn3c(cccc3=O)[C@H]1N2Cc1cc(F)ccc1F do in these assays?
C diff HTS: 4; T cruzi growth-1: 55; Pf Dd2 growth: 1

What do the screens show for `C[C@H]1CN([C@@H](C)CO)C(=O)c2cc(-c3ccc(F)cc3)cnc2O[C@@H]1CN(C)C(=O)C1CCC1`?
C diff HTS: -2; Pf Dd2 growth: 3

Results for C[C@@H]1CN([C@@H](C)CO)C(=O)c2cc(NC(=O)Nc3cccc4ccccc34)ccc2O[C@@H](C)CCCCO[C@H]1CN(C)Cc1ccc(Cl)c(Cl)c1 ?
C diff HTS: -18; T cruzi growth-1: 122*; Pf Dd2 growth: -35; T cruzi growth-2: 107*; T cruzi growth-3: 106*; NIH3T3 tox: 24; 3T3 cytotox 2: 8

What do the screens show for `C[C@@H]1CN([C@H](C)CO)C(=O)c2cc(NC(=O)CCCCCC(=O)Nc3ccccc3N)ccc2O[C@@H]1CN(C)S(=O)(=O)c1ccc(F)cc1`?
C diff HTS: -1; Pf Dd2 growth: -32

What do the screens show for `CO[C@@H]1CN(C)C(=O)c2cc(NS(=O)(=O)c3cccc(F)c3)ccc2OC[C@@H](C)N(Cc2cc(F)ccc2F)C[C@H]1C`?
C diff HTS: -4; T cruzi growth-1: inconclusive; Pf Dd2 growth: -70; T cruzi growth-2: 103*; T cruzi growth-3: inconclusive; NIH3T3 tox: -28; 3T3 cytotox 2: 15

How did C[C@H]1CN([C@@H](C)CO)C(=O)c2cc(NS(=O)(=O)c3ccccc3)ccc2O[C@@H]1CN(C)S(=O)(=O)c1ccccc1 do in these assays?
C diff HTS: -3; T cruzi growth-1: -4; Pf Dd2 growth: -16

What do the screens show for `CCC(=O)N(C)C[C@H]1Oc2cc(C#CCC3CCCC3)ccc2S(=O)(=O)N([C@@H](C)CO)C[C@H]1C`?
C diff HTS: 6; T cruzi growth-1: 119*; Pf Dd2 growth: -46; T cruzi growth-2: 98*; T cruzi growth-3: 89; NIH3T3 tox: 27; 3T3 cytotox 2: 105*

How did C[C@H](CO)N1C[C@H](C)[C@H](CN(C)Cc2ccc(C(=O)O)cc2)OCCCC[C@H](C)Oc2ccc(NC(=O)C3CCCCC3)cc2C1=O do in these assays?
C diff HTS: 2; T cruzi growth-1: 18; Pf Dd2 growth: 15

What do the screens show for `C[C@@H]1CN([C@H](C)CO)C(=O)c2cc(NC(=O)Nc3ccc(C(F)(F)F)cc3)ccc2O[C@@H](C)CCCCO[C@@H]1CN(C)C(=O)CCCN(C)C`?
C diff HTS: 15; T cruzi growth-1: 2; Pf Dd2 growth: 24

How did COc1ccc(S(=O)(=O)Nc2ccc3c(c2)C(=O)N([C@H](C)CO)C[C@@H](C)[C@@H](CN(C)C(=O)Nc2ccc(F)cc2)O3)cc1 do in these assays?
C diff HTS: -7; T cruzi growth-1: 34; Pf Dd2 growth: 7

Results for C[C@H]1CCCCO[C@@H](CN(C)S(=O)(=O)c2ccc(F)cc2)[C@@H](C)CN([C@@H](C)CO)C(=O)c2cc(N(C)C)ccc2O1 ?
C diff HTS: -15; T cruzi growth-1: 81; Pf Dd2 growth: -1

How did CC(C)CC#Cc1ccc2c(c1)O[C@H](CN(C)C(=O)NC1CCCC1)[C@H](C)CN([C@H](C)CO)S2(=O)=O do in these assays?
C diff HTS: 5; T cruzi growth-1: 120*; Pf Dd2 growth: -11; T cruzi growth-2: 103*; T cruzi growth-3: 93; NIH3T3 tox: 18; 3T3 cytotox 2: 104*

How did O=C(C[C@H]1CC[C@H]2[C@@H](COC[C@H](O)CN2C(=O)Nc2ccc(Cl)c(Cl)c2)O1)NCc1ccc(Cl)c(Cl)c1 do in these assays?
T cruzi growth-1: 97*; Pf Dd2 growth: -12; T cruzi growth-2: 85; T cruzi growth-3: 64; NIH3T3 tox: 41*; 3T3 cytotox 2: 105*

What do the screens show for `CCc1cnc(N2[C@@H](C#N)[C@@H](c3ccc(C#Cc4ccccc4F)cc3)[C@@H]2CO)s1`?
C diff HTS: 4; T cruzi growth-1: 100*; Pf Dd2 growth: -24; T cruzi growth-2: 90; T cruzi growth-3: 109*; NIH3T3 tox: -18; 3T3 cytotox 2: 62*

How did Cc1noc(C)c1NC(=O)N(C)C[C@@H]1Oc2c(NC(=O)Nc3ccc(F)cc3)cccc2C(=O)N([C@H](C)CO)C[C@H]1C do in these assays?
C diff HTS: 16; T cruzi growth-1: 2; Pf Dd2 growth: 48

What do the screens show for `Cc1ccc(S(=O)(=O)Nc2ccc3c(c2)C(=O)N([C@H](C)CO)C[C@@H](C)[C@@H](CN(C)Cc2ccc(C(=O)Nc4ccccc4N)cc2)O3)cc1`?
C diff HTS: -6; T cruzi growth-1: 33; Pf Dd2 growth: -78

What do the screens show for `C[C@H]1CN([C@@H](C)CO)C(=O)c2cc(C3=CCCC3)cnc2O[C@H]1CN(C)Cc1ccc(C(=O)O)cc1`?
C diff HTS: 2; T cruzi growth-1: 3; Pf Dd2 growth: 41

Results for COc1cccc(NC(=O)N(C)C[C@@H]2Oc3cc(-c4ccccc4F)ccc3S(=O)(=O)N([C@H](C)CO)C[C@H]2C)c1 ?
C diff HTS: -24; T cruzi growth-1: 38; Pf Dd2 growth: -42

What do the screens show for `COc1ccc(S(=O)(=O)Nc2ccc3c(c2)OC[C@@H](C)N(Cc2cc(F)ccc2F)C[C@@H](C)[C@H](OC)CN(C)C3=O)cc1`?
T cruzi growth-1: 122*; Pf Dd2 growth: -39; T cruzi growth-2: 110*; T cruzi growth-3: 83; NIH3T3 tox: -14; 3T3 cytotox 2: -9

How did COc1cccc(NC(=O)N2[C@H](CO)[C@H](c3ccccc3)[C@H]2CNC(C)C)c1 do in these assays?
C diff HTS: -1; T cruzi growth-1: 61; Pf Dd2 growth: -67
